From PubChem BioAssay
Calls of active or inactive are those of the source. Unless noted, how the calls were made is not given here.

Tests used:
[1] = anti-His antibody binders, primary screen, artefact control for SMM control protein annotation, biochemical, small-molecule microarray, 635 nm fluorescence (AID 1128); settings: anti-His Alexa647 antibody binding, higher = more signal;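 further: score merges feature fluorescence with signal-to-noise for each printed compound spot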
[2] = system: Human papillomavirus type 1a E7 protein (residues 1-88); test: HPV1a E7 small-molecule binders, primary screen, biochemical, small-molecule microarray, residues 1-88, 635 nm (AID 1129); settings: small-molecule microarray binding, fluorescence 635 nm; higher = more signal
[3] = target: Focal adhesion kinase 1 (Homo sapiens) (UniProt Q05397); test: small-molecule microarray binders of FAK, primary screen, biochemical, 635/667 nm fluorescence, BSA, DTT (AID 1130); settings: PTK2 binding, 635 nm fluorescence, higher = more signal;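 further: composite of spot emission at 667 nm and signal to noise over triplicate slides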
Chain of Focal adhesion kinase 1 (Homo sapiens) (Q05397 whole entry, looked up): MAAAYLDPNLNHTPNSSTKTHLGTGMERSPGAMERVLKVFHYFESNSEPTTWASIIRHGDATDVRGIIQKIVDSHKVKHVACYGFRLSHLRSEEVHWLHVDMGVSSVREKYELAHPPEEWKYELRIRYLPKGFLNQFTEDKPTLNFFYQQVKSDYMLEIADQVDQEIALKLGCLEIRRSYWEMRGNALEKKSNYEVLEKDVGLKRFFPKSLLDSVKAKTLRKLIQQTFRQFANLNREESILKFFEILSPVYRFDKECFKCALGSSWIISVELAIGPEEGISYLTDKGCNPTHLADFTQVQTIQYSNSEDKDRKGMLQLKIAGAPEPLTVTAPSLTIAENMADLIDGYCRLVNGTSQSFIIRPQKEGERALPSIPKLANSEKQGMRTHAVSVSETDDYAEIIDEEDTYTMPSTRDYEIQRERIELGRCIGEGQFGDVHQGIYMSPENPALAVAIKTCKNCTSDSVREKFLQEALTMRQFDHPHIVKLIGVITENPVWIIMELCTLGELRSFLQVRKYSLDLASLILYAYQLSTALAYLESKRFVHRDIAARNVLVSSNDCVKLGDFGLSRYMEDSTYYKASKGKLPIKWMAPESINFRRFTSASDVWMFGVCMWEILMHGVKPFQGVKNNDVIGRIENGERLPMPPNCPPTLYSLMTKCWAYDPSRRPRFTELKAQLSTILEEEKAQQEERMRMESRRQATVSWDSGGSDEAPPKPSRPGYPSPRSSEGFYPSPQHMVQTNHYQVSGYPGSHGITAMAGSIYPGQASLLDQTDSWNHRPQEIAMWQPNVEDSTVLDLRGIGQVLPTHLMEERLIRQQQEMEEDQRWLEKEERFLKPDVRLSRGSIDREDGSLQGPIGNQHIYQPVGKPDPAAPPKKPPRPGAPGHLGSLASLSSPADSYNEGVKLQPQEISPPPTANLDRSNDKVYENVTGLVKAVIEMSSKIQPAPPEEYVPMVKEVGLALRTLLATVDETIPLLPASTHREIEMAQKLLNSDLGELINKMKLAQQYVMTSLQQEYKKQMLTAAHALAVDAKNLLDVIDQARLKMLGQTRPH

[4] = system: Fibrinogen (Alexa647-labelled); test: fibrinogen binders on compound microarrays, profiling panel, artefact control for SMM control-protein annotation, biochemical, small-molecule microarray, 635/667 nm fluorescence (AID 1131); settings: fibrinogen-A647 binding fluorescence, higher = more signal;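 further: z-score merges 667 nm fluorescence with per-spot signal-to-noise over triplicate slides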
[5] = target: Follistatin (Homo sapiens) (UniProt P19883); test: follistatin binders on small-molecule microarrays, primary screen, biochemical, small-molecule microarray, 635/667 nm fluorescence (AID 1132); settings: FST binding, 635 nm fluorescence, higher = more signal
Chain of Follistatin (Homo sapiens) (P19883 whole entry, looked up): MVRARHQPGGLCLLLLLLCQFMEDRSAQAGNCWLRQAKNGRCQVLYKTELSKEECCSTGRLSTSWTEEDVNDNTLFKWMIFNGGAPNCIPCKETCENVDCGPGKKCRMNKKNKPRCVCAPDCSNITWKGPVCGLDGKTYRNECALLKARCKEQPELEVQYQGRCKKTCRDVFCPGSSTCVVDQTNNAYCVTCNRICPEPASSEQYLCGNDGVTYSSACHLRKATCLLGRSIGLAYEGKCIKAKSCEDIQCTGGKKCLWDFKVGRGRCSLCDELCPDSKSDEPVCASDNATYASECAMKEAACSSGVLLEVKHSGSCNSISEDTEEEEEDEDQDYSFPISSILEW

[6] = target: Fibroblast growth factor 2 (Homo sapiens) (UniProt P09038); test: FGF2 binders on small-molecule microarrays, primary screen, biochemical, small-molecule microarray, 635/667 nm fluorescence (AID 1133); settings: small-molecule microarray binding, FGF2, fluorescence 635/667; higher = more signal
Chain of Fibroblast growth factor 2 (Homo sapiens) (P09038 whole entry, looked up): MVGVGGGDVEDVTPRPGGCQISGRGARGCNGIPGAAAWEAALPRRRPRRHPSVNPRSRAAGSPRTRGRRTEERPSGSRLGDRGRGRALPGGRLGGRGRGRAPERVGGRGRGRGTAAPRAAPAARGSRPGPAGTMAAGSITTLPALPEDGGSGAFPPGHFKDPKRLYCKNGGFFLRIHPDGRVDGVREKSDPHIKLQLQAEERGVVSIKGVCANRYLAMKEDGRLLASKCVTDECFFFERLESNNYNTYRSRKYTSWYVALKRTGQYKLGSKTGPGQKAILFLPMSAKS

[7] = mitochondrial membrane potential change in A549 cells, profiling panel, cell-based, JC-1 fluorescence, basal, 24 h, 100 nL (AID 1138); settings: higher = more signal;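 further: A549 lung adenocarcinoma cells under basal conditions with no added stimulus; test concentration not given here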
Lefty1 = Lefty1 binders on small-molecule microarrays, primary screen, biochemical, small-molecule microarray, 635/667 nm fluorescence (AID 1139); settings: small-molecule microarray binding, fluorescence 635/667; higher = more signal
[8] = system: wheat germ agglutinin (Triticum aestivum), Alexa647-labelled; test: wheat germ agglutinin binders on compound microarrays, profiling panel, artefact control for SMM control-protein annotation, biochemical, small-molecule microarray, 635/667 nm fluorescence (AID 1140); settings: WGA-A647 binding, 635 nm fluorescence, higher = more signal;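 further: score merges 667 nm feature emission with signal to noise over triplicate slides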
[9] = target: Luciferin 4-monooxygenase (Photinus pyralis) (UniProt P08659); test: firefly luciferase enzyme inhibitors, primary screen, biochemical, luminescence, purified enzyme, 2006 set (AID 1141); settings: SteadyGlo luminescence, 30 min, higher = more signal, called active from +8 up or from −8 down;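 further: cell-free assay with purified firefly luciferase at 100 ng per well in PBS; test concentration not given here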
Chain of Luciferin 4-monooxygenase (Photinus pyralis) (P08659 whole entry, looked up): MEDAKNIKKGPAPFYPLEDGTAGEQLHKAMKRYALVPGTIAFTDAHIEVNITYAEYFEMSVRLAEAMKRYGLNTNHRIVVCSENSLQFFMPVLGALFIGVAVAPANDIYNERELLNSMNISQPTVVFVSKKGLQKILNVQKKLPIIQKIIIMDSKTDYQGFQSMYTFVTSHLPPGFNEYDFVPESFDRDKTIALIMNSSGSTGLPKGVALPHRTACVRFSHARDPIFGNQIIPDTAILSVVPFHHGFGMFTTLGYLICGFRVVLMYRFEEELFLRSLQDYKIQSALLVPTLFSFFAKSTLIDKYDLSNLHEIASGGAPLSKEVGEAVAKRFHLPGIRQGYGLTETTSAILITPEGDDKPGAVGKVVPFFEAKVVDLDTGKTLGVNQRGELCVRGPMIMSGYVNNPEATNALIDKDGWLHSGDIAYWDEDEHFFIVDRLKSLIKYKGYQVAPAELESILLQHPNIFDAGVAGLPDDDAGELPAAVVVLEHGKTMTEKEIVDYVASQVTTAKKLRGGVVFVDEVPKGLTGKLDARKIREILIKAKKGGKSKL

[10] = system: Wnt5a (protein binding on small-molecule microarray); test: Wnt5a binders on small-molecule microarray, primary screen, biophysical, 635/667 nm fluorescence (AID 1142); settings: 635 nm fluorescence, higher = more signal;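 further: fluorescence read at 667 nm with signal to noise per printed feature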
[11] = cell viability in Huh7 cells, primary screen, cytotoxicity control for HCV replication inhibitor project, CellTiter-Glo luminescence, basal, 48 h (AID 1143); settings: Huh7 HCV replicon, higher = more signal, called active from +8 up or from −8 down;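 further: Huh7 hepatoma cells carrying a hepatitis C replication reporter with no stimulus; test concentration not given here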
[12] = P. aeruginosa biofilm formation inhibitors, primary screen, PAO1 strain, BacTiter-Glo luminescence, LB-PBS (AID 1144); settings: 12 h, higher = more signal
[13] = CREB reporter modulators without forskolin, primary screen, cell-based, PC12, CRE-LacZ reporter, unstimulated (AID 1145); settings: no forskolin, luminescence, 4.5 h, higher = more signal, called active from +8 up or from −8 down
[14] = CREB reporter modulators under forskolin, primary screen, cell-based, PC12, CRE-LacZ reporter, forskolin-stimulated (AID 1146); settings: luminescence, 4.5 h, higher = more signal, called active from +8 up or from −8 down;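 further: PC12 cells with 6xCRE LacZ reporter stimulated by forskolin 10 µM; beta-galactosidase reporter signal reflecting CREB driven transcription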
[15] = target: Streptavidin (Streptomyces avidinii) (UniProt P22629); test: streptavidin binders on small-molecule microarray, primary screen, artefact control for SMM compound annotation, biophysical, 635/667 nm fluorescence (AID 1147); settings: streptavidin binding, higher = more signal;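 further: signal reflects streptavidin binding to arrayed compounds as a control protein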
Chain of Streptavidin (Streptomyces avidinii) (P22629 whole entry, looked up): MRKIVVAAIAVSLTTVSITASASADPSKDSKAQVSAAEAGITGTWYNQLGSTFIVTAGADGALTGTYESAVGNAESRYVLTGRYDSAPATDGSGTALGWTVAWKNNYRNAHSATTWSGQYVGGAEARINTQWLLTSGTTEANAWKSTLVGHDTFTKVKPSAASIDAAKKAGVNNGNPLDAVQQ

[16] = small-molecule binders of probe aInhba, primary screen, biochemical, small-molecule microarray, 635/667 nm fluorescence (AID 1148); settings: higher = more signal;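 further: score merges 667nm spot fluorescence with signal-to-noise for antibody binding to printed compounds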
Torsin-1A (Homo sapiens) [17] = target: Torsin-1A (Homo sapiens) (UniProt O14656); test: torsin A binders from cell lysate, primary screen, small-molecule microarray, wild-type, 635/667 nm (AID 1149); settings: COS7 hTOR1A-WT lysate, 635 nm fluorescence, higher = more signal
Chain of Torsin-1A (Homo sapiens) (O14656 whole entry, looked up): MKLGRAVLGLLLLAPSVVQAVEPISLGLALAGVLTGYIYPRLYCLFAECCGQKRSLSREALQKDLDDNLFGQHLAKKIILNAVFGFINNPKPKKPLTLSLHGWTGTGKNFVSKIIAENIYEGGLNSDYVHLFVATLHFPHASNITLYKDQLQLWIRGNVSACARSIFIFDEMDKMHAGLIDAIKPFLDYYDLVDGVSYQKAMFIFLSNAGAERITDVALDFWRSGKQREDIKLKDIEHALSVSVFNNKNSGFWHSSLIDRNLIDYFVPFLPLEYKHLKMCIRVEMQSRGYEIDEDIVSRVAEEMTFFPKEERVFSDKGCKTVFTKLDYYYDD

Torsin-1A (Homo sapiens) [18] = target: Torsin-1A (Homo sapiens) (UniProt O14656); test: small-molecule binders of mutant TOR1A in lysate, primary screen, cell lysate, small-molecule microarray, COS7 lysate, 635/667 nm fluorescence (AID 1150); settings: COS7 hTOR1A mutant lysate, 635 nm fluorescence, higher = more signal;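 further: score pools 667 nm emission and signal to noise measuring lysate protein binding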
[19] = system: Sonic hedgehog protein (Shh); test: small-molecule binders of Shh protein, primary screen, biochemical, small-molecule microarray, 635/667 nm fluorescence (AID 1151); settings: small-molecule microarray binding, 635 nm fluorescence; higher = more signal;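 further: Shh protein binding to compounds spotted on small-molecule microarray slides; score combines spot fluorescence intensity with signal-to-noise across triplicate slides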

| SMILES | composite z-score [1] | composite z-score [2] | composite z-score [3] | composite z-score [4] | composite z-score [5] | composite z-score [6] | z-score [7] | composite z-score (Lefty1) | composite z-score [8] | z-score [9] | composite z-score [10] | z-score [11] | z-score [12] | z-score [13] | z-score [14] | composite z-score [15] | composite z-score [16] | composite z-score (Torsin-1A (Homo sapiens) [17]) | composite z-score (Torsin-1A (Homo sapiens) [18]) | composite z-score [19] |
| --- | --- | --- | --- | --- | --- | --- | --- | --- | --- | --- | --- | --- | --- | --- | --- | --- | --- | --- | --- | --- |
| CC(c1ccccc1)C(O)C1C=CC2C(=O)N(Cc3ccccc3)C(=O)C2N1n1cnnc1 (stereo not given) | 0.509 | 0.914 | 0.146 | 0.654 | 0.374 | 0.408 | -1.27 | -0.133 | 0.532 | 1.52 (inactive) | 0.0618 | -0.0357 (inactive) | 0.144 (inactive) | -0.172 (inactive) | 0.945 (inactive) | 0.705 | -0.145 | 0.327 | 0.358 | -0.506 |
| COC(=O)[C@@]1(Cc2ccc(OC)cc2)[C@H]2c3cc(C(=O)N4CCCC4)n(CCN4CCOCC4)c3C[C@H]2CN1C(=O)c1ccccc1 | 0.954 | 1.19 | 1.75 | 0.998 | 0.193 | -0.125 | 0.892 | -0.499 | 0.76 | 1.12 (inactive) | 2.64 | -0.267 (inactive) | 0.356 (inactive) | 0.966 (inactive) | 1.64 (inactive) | 2.02 | 1.75 | 0.27 | 1.71 | -0.641 |
| COC(=O)c1nc2oc1CC[C@@H](CO)NC(=O)N(C)Cc1cn(nn1)C[C@H](Cc1ccccc1)NC2=O | 0.0255 | -0.151 | -0.242 | 0.0318 | 0.905 | 1.06 | 0.457 | 0.17 | 0.536 | 0.376 (inactive) | -0.0811 | -0.0962 (inactive) | 0.0307 (inactive) | 4.65 (inactive) | 0.338 (inactive) | -0.357 | -0.016 | -0.685 | -1.25 | 0.337 |
| COC(=O)[C@@]1(Cc2ccc(OC)cc2)[C@H]2c3cc(C(=O)N(C)C)n(CCSCCO)c3C[C@H]2CN1C(=O)c1ccccc1 | 0.957 | 1.32 | 1.68 | 0.971 | 0.108 | -0.569 | -0.399 | -1.03 | 0.515 | -0.572 (inactive) | 0.706 | -2.19 (inactive) | 0.565 (inactive) | -0.954 (inactive) | 0.325 (inactive) | 0.872 | 0.351 | -0.101 | 0.199 | -0.824 |
| C=CCN1C(=O)[C@]2(COC(c3ccc(OCCCO)cc3)=N2)Cc2ccccc21 | 3.08 | 1.15 | 0.0652 | 0.885 | 1.08 | 1.08 | 0.604 | -0.14 | -0.0492 | -3.52 (inactive) | 0.258 | -3.34 (inactive) | -1.18 (inactive) | 1.8 (inactive) | -1.3 (inactive) | -0.554 | 0.167 | 0.689 | 0.277 | 0.169 |
